Measured values reported in PubChem BioAssay (EPA / NIEHS).
Active and inactive are the calls of the source. How the source made its calls: active means hit-call score of the fitted dose curve at least 0.9, where 1 is the maximum; inactive means score below 0.9.

Experiments:
Conditions in all cases: mRNA level, 48 h; actives raise or lower the signal
[1] = read-out: Glutamate-cysteine ligase catalytic (GCLC), GCLC (gene 2729); experiment: LTEA_HepaRG_GCLC: Life Technologies and Expression Analysis (LTEA) Assay for Glutamate-cysteine ligase catalytic (GCLC) using HepaRG (AID 2283498)
Summary of the method: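 Read-out is GCLC transcript level by Fluidigm-based TaqMan qRT-PCR, normalized to three housekeeping genes and fitted in both directions relative to 0.5% DMSO. Human HepaRG cells received chemicals for 48 h, up to 100 uM.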

[2] = read-out: growth arrest and DNA damage 45 (GADD45G), GADD45G (gene 10912); experiment: LTEA_HepaRG_GADD45G: Life Technologies and Expression Analysis (LTEA) Assay for growth arrest and DNA damage 45 (GADD45G) using HepaRG (AID 2283499)
Summary of the method: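 Differentiated human HepaRG cells, 48 h post-plating, exposed 48 h in serum-free induction medium to 8 half-log concentrations (top 100 uM, 0.5% DMSO) in duplicate. GADD45G mRNA measured by Fluidigm TaqMan qRT-PCR, normalized to ACTB, GAPDH, POLR2A; bidirectional fit versus DMSO.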

[3] = read-out: Glutamate-cysteine ligase regulatory (GCLM), GCLM (gene 2730); experiment: LTEA_HepaRG_GCLM: Life Technologies and Expression Analysis (LTEA) Assay for Glutamate-cysteine ligase regulatory (GCLM) using HepaRG (AID 2283500)
Summary of the method: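 Differentiated human HepaRG cells exposed 48 h in serum-free induction medium to 8-point half-log concentrations (top 100 uM, 0.5% DMSO), in duplicate. GCLM mRNA quantified by qRT-PCR, normalized to ACTB, GAPDH, POLR2A; bidirectional fitting versus DMSO.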

[4] = read-out: Hypoxia-inducible factor 1-alpha (Homo sapiens) (UniProt Q16665); experiment: LTEA_HepaRG_HIF1A: Life Technologies and Expression Analysis (LTEA) Assay for Hypoxia-inducible factor 1 (HIF1A) Trancription factor using HepaRG (AID 2283503)
Summary of the method: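 HepaRG, 48 h exposure, 8-pt half-log series from 100 uM, 0.5% DMSO vehicle, duplicates. Readout: HIF1A transcript by qRT-PCR (Fluidigm array), housekeeping-normalised. Bidirectional curve fit vs DMSO baseline.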

[5] = read-out: 3-Hydroxy-3-Methylglutaryl-CoA Synthase 2 (HMGCS2), HMGCS2 (gene 3158); experiment: LTEA_HepaRG_HMGCS2: Life Technologies and Expression Analysis (LTEA) Assay for 3-Hydroxy-3-Methylglutaryl-CoA Synthase 2 (HMGCS2) using HepaRG (AID 2283504)
Summary of the method: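 Human HepaRG cells in serum-free induction medium were exposed in duplicate for 48 h to 8-point half-log series from 100 uM top in 0.5% DMSO. HMGCS2 mRNA measured by TaqMan qRT-PCR, normalised to ACTB, GAPDH, POLR2A; bidirectional fit versus DMSO.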

HGF (gene 3082) = experiment: LTEA_HepaRG_HGF: Life Technologies and Expression Analysis (LTEA) Assay for Hepatocyte Growth Facto (HGF) using HepaRG (AID 2283505)
Summary of the method: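 Differentiated HepaRG cells in serum-free induction medium exposed 48 h in duplicate, 8 half-log concentrations from 100 uM in 0.5% DMSO. HGF mRNA by qRT-PCR, normalised to ACTB, GAPDH, POLR2A; bidirectional fitting.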

[6] = read-out: Insulin Like Growth Factor 1 (IGF1), IGF1 (gene 3479); experiment: LTEA_HepaRG_IGF1: Life Technologies and Expression Analysis (LTEA) Assay for Insulin Like Growth Factor 1 (IGF1) using HepaRG (AID 2283506)
Summary of the method: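 Differentiated human HepaRG cells were dosed for 48 h in serum-free induction medium with 0.5% DMSO, eight half-log concentrations up to 100 uM, in duplicate. IGF1 mRNA was quantified by qRT-PCR normalized to ACTB, GAPDH, POLR2A; bidirectional fitting versus DMSO.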

[7] = read-out: Intercellular Adhesion Molecule 1 (ICAM1), ICAM1 (gene 3383); experiment: LTEA_HepaRG_ICAM1: Life Technologies and Expression Analysis (LTEA) Assay for Intercellular Adhesion Molecule 1 (ICAM1) using HepaRG (AID 2283507)
Summary of the method: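 Differentiated human HepaRG cells in serum-free induction medium exposed 48 h in duplicate to 8 half-log concentrations (top 100 uM, 0.5% DMSO). ICAM1 mRNA quantified by TaqMan qRT-PCR, normalized to ACTB, GAPDH and POLR2A; bidirectional fitting versus DMSO.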

[8] = read-out: Insulin-like growth factor-binding protein 1 (IGFBP1), IGFBP1 (gene 3484); experiment: LTEA_HepaRG_IGFBP1: Life Technologies and Expression Analysis (LTEA) Assay for Insulin-like growth factor-binding protein 1 (IGFBP1) using HepaRG (AID 2283508)
Summary of the method: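 HepaRG cells, plated 48 h then switched to serum-free induction medium, exposed in duplicate for 48 h to 8-point half-log series from 100 uM in 0.5% DMSO. mRNA measured by qRT-PCR, normalized to ACTB/GAPDH/POLR2A; bidirectional fit versus DMSO.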

[9] = read-out: Interleukin 6 Receptor (IL6R), IL6R (gene 3570); experiment: LTEA_HepaRG_IL6R: Life Technologies and Expression Analysis (LTEA) Assay for Interleukin 6 Receptor (IL6R) using HepaRG (AID 2283510);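 on AC50: TaqMan qRT-PCR signal normalized to ACTB GAPDH and POLR2A housekeeping genes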
Summary of the method: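 Differentiated human HepaRG cells, plated 48 h then switched to serum-free induction medium, were dosed in duplicate for 48 h at eight half-log concentrations up to 100 uM in 0.5% DMSO. IL6R mRNA quantified by qRT-PCR, normalized to ACTB/GAPDH/POLR2A; bidirectional fit versus DMSO.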

[10] = read-out: Potassium channel subfamily K member 1 (KCNK1), KCNK1 (gene 3775); experiment: LTEA_HepaRG_KCNK1: Life Technologies and Expression Analysis (LTEA) Assay for Potassium channel subfamily K member 1 (KCNK1) using HepaRG (AID 2283511)
Summary of the method: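 Gain or loss of KCNK1 mRNA is the read-out, quantified by qRT-PCR against three housekeeping genes after 48 h chemical treatment of human HepaRG liver cells. Concentrations ran from 100 uM downward in half-log steps, vehicle 0.5% DMSO.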

[11] = read-out: Keratin 19 (KRT19), KRT19 (gene 3880); experiment: LTEA_HepaRG_KRT19: Life Technologies and Expression Analysis (LTEA) Assay for Keratin 19 (KRT19) using HepaRG (AID 2283512)
Summary of the method: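 Differentiated HepaRG cells in serum-free induction medium, exposed 48 h in duplicate to 8 half-log concentrations up to 100 uM in 0.5% DMSO. KRT19 mRNA by qRT-PCR, normalized to ACTB, GAPDH, POLR2A; bidirectional fit vs DMSO.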

[12] = read-out: JUN Transcription Factor, JUN (gene 3725); experiment: LTEA_HepaRG_JUN: Life Technologies and Expression Analysis (LTEA) Assay for JUN Transcription Factor using HepaRG (AID 2283513)
Summary of the method: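 Differentiated HepaRG cells were exposed to chemicals for 48 h in serum-free induction medium, 8 concentrations from 100 uM in half-log steps, 0.5% DMSO vehicle, in duplicate. JUN mRNA was quantified by TaqMan qRT-PCR, normalized to ACTB, GAPDH, POLR2A.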

[13] = read-out: Lipase C (LIPC), LIPC (gene 3990); experiment: LTEA_HepaRG_LIPC: Life Technologies and Expression Analysis (LTEA) Assay for Lipase C (LIPC) using HepaRG (AID 2283514)
Summary of the method: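 Read-out is LIPC transcript level by TaqMan qRT-PCR, normalized to three housekeeping genes, after 48 h chemical treatment of human HepaRG liver cells. Curves span eight concentrations topping at 100 uM; activity in either direction scored relative to 0.5% DMSO.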

[14] = read-out: MicroRNA 122 (MIR122), gene 406906; experiment: LTEA_HepaRG_MIR122: Life Technologies and Expression Analysis (LTEA) Assay for MicroRNA 122 (MIR122) using HepaRG (AID 2283516); further: the transcript read is the microRNA miR-122
Summary of the method: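 Differentiated human HepaRG cells were exposed 48 h in serum-free induction medium to eight half-log concentrations (top 100 uM, 0.5% DMSO). Transcript level was measured by TaqMan qRT-PCR, normalized to ACTB, GAPDH and POLR2A, and fitted bidirectionally versus DMSO.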

[15] = read-out: matrix metalloproteinase-10 (MMP10), MMP10 (gene 4319); experiment: LTEA_HepaRG_MMP10: Life Technologies and Expression Analysis (LTEA) Assay for matrix metalloproteinase-10 (MMP10) using HepaRG (AID 2283517)
Summary of the method: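 Gain or loss of MMP10 mRNA is fitted relative to the 0.5% DMSO vehicle. The human hepatic line HepaRG receives a 48-hour serum-free exposure, in duplicate, with a maximum concentration of 100 uM.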

[16] = read-out: Heat shock 70 kDa protein 1 (HSPA1A), gene 3303; experiment: LTEA_HepaRG_HSPA1A: Life Technologies and Expression Analysis (LTEA) Assay for Heat shock 70 kDa protein 1 (HSPA1A) using HepaRG (AID 2283502)
Summary of the method: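 Differentiated human HepaRG cells in serum-free induction medium were exposed in duplicate for 48 h to eight concentrations (top 100 uM, half-log steps, 0.5% DMSO). HSPA1A mRNA was quantified by qRT-PCR, normalized to ACTB, GAPDH and POLR2A, and fitted bidirectionally against DMSO.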

[17] = read-out: Interleukin 6 (IL6), IL6 (gene 3569); experiment: LTEA_HepaRG_IL6: Life Technologies and Expression Analysis (LTEA) Assay for Interleukin 6 (IL6) using HepaRG (AID 2283509)
Summary of the method: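 HepaRG, ~100,000 cells/well, 48 h pre-culture; serum-free induction medium; cmpd 8-pt half-log from 100 uM, 0.5% DMSO, duplicate, 48 h. Lysis in RLT, TaqMan qRT-PCR; gain or loss vs DMSO.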

[18] = read-out: Lipoprotein lipase (LPL), LPL (gene 4023); experiment: LTEA_HepaRG_LPL: Life Technologies and Expression Analysis (LTEA) Assay for Lipoprotein lipase (LPL) using HepaRG (AID 2283515)
Summary of the method: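 Read-out is LPL transcript level by qRT-PCR, normalized to three housekeeping genes and fitted bidirectionally against the DMSO control. Human HepaRG cells received chemicals for 48 h at up to 100 uM.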

Sequence of Hypoxia-inducible factor 1-alpha (Homo sapiens) (Q16665 whole entry, looked up): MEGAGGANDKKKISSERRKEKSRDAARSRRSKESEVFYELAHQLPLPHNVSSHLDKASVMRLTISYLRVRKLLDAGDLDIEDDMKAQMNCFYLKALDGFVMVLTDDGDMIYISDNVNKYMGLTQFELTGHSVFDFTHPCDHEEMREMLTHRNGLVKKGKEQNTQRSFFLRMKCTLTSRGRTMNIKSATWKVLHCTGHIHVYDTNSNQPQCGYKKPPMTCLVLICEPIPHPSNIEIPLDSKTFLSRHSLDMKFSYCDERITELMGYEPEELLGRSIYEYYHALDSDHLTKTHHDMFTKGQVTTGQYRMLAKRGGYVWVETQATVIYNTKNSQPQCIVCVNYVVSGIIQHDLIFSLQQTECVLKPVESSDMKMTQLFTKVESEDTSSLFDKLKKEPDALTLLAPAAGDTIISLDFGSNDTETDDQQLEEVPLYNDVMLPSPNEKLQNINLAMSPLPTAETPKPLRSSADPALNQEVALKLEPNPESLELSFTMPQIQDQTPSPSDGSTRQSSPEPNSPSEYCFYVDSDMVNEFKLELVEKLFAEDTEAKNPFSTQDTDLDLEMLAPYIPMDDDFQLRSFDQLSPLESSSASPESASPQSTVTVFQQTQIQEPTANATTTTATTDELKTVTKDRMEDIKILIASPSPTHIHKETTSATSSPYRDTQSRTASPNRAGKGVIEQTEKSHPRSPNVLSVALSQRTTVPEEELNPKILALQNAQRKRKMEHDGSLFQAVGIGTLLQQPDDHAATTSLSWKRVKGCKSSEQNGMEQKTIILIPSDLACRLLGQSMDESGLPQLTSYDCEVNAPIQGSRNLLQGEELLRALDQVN

Cc1nccn1-c1ccc(Sc2cccc(C3(C(N)=O)CCOCC3)c2)cc1
outcome [1]: inactive | AC50 [2]: 4.69 µM (active) | AC50 [3]: 7.4 µM (active) | outcome [4]: inactive | AC50 [5]: 11 µM (active) | AC50 (HGF (gene 3082)): 20.6 µM (active) | AC50 [6]: 7.82 µM (active) | AC50 [7]: 10.7 µM (active) | AC50 [8]: 9.01 µM (active) | AC50 [9]: 13.1 µM (active) | outcome [10]: inactive | AC50 [11]: 6.52 µM (active) | AC50 [12]: 19.4 µM (active) | AC50 [13]: 12.2 µM (active) | AC50 [14]: 15.1 µM (active) | AC50 [15]: 17.6 µM (active)

CC[C@H](C)C(=O)O[C@H]1C[C@H](O)C=C2C=C[C@H](C)[C@H](CC[C@@H](O)C[C@@H](O)CC(=O)O)[C@H]21
outcome [1]: inactive | outcome [2]: inactive | outcome [3]: inactive | outcome [16]: inactive | outcome [5]: inactive | outcome (HGF (gene 3082)): inactive | outcome [6]: inactive | outcome [7]: inactive | outcome [8]: inactive | outcome [17]: inactive | outcome [9]: inactive | outcome [10]: inactive | outcome [11]: inactive | outcome [12]: inactive | outcome [13]: inactive | outcome [18]: inactive | outcome [14]: inactive | outcome [15]: inactive
